The list is not random: actives were taken first. Their share in the collection is about 2%.
PKM2 activator = PKM2 (human) enzyme activation; P14618; purified PKM2, Kinase-Glo ATP luminescence, activation; response scale: 0% is enzyme alone, no compound; Potency, µM (doses to about 57.5 µM), most hits filed as activators; 260,000 tested, 0.34% active; note: nearly all actives have a fitted effect of over 55% in size
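Kinase-Glo luminescence reports ATP generated from ADP (0.1 mM) and PEP (0.5 mM) by purified hPK-M2 after 1 h at room temperature, pH 7.2 imidazole buffer; intermediate enzyme activity allows detecting inhibitors and activators.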
IL-2 act = activates IL-2 in a cell-based reporter assay | IL-2 activation reporter assay, cell-based qHTS; stimulated with anti-CD3/CD4/CD28 beads; in transgenic mouse T cells | activation, % (series mostly up to about 46 µM) | 360,000 tested, 0.065% active; in the data active = activation above about 50%; inconclusive = mostly about 30% to 49%
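Quantitative HTS in unstimulated transgenic mouse T cells, with memory T cells as non-tolerant control and PMA/ionomycin as tolerance-bypass control. Compound pretreatment lasted 60 minutes before 18 h bead stimulation; EGFP/DsRed fluorescence read.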
NPSR antag = antagonists of human neuropeptide S receptor cAMP signaling; Q6W5P4; CHO-NPSR cells, cAMP TR-FRET, antagonist mode; Potency, µM (series often up to 38.3 µM), hits mostly inhibitors; 220,000 tested, 1% active; AID 1461; note: nearly all actives have a fitted effect of over 50% in size
Target sequence (Q6W5P4 whole entry, looked up): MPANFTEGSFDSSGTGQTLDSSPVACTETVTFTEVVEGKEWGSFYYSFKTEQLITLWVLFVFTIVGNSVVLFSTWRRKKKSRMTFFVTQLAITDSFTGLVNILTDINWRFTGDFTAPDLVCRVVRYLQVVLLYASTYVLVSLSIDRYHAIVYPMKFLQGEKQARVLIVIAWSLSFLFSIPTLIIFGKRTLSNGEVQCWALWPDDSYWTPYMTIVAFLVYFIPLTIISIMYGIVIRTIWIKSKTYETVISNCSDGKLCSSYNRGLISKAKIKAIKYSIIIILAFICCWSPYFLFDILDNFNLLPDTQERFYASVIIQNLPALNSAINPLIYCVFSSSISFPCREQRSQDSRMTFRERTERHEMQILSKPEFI
ClpP mod = qHTS Assay for Activators of ClpP. purified B. subtilis ClpP, FRET peptide cleavage, 20 min. 340,000 tested, 1.9% active. AID 651965, 2013. ATP-dependent Clp protease proteolytic subunit (Bacillus subtilis (strain 168)), P80244. Potency, µM (doses to about 57.5 µM); active = well fitted falling curve with a large enough effect; inconclusive = small, poorly fitted or top-dose-only effect; inactive = no such curve, though single readings can be large or run the other way; note: the source files actives as falling curves though it sought activators and does not explain the sign; nearly all actives have a fitted effect of over 65% in size
Target sequence (P80244 whole entry, looked up): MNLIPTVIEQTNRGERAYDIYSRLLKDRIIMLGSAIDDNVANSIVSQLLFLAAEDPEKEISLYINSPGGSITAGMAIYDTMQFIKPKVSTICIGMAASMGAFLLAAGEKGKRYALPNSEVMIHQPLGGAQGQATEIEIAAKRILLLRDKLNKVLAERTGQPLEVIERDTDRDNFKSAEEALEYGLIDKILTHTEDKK
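Buffer: 100 mM Tris/HCl pH8, 100 mM KCl, 0.05% low protease BSA, 2.5% glycerol, 0.01% Tween-20. ClpP 10 microg/mL final; 20 min RT; delta FRET normalized to ADEP and DMSO controls.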
Numbers stand for hits; i = inactive; ? = inconclusive; nt = no result shown; [ ] = dose if it differs, or a comment. Unless noted, calls come from the whole dose curve; as a rule, active = well fitted curve in the direction sought with a large enough effect; inconclusive = small, poorly fitted or top-dose-only effect, or another doubt; inactive = no such curve, though single readings can be large; an effect the other way counts as inactive or inconclusive.

SMILES | PKM2 activator | IL-2 act | NPSR antag | ClpP mod
Cc1ccc(CNC(=O)C(=O)NCCC2CCCCN2S(=O)(=O)c2ccc(C)cc2)cc1 (stereo not drawn) | nt | i | nt | i
COc1ccc(NC(=O)N2c3ccc(OC)cc3C(C)=CC2(C)C)cc1 | i | i | i | i
Cc1ccc2oc(-c3ccc(NC(=O)c4oc5ccc(Cl)cc5c4C)cc3)nc2c1 | nt | nt | nt | i
Cc1cc(NC(=O)COC(=O)c2ccccc2NCCO)no1 | nt | i | nt | 16µM
CN(C)C(=O)CSc1nnc(-c2cc(-c3cccs3)nc3ccccc23)o1 | i | i | i | 25µM
COc1ccc(-c2csc(NC(=S)NC(=O)c3ccc4ccccc4c3)n2)cc1OC | i | i | nt | i
CC1=C/C(=N\OS(=O)(=O)c2ccccc2)C(C(C)C)=CC1=O | i | i | 10µM | i
Cc1ccc(/C=C2/NC(=O)N(Cc3ccccc3)C2=O)s1 | i | 159.2 | i | i
CC(C)(C)c1ccc(C2CC2C(=O)N/N=C\c2cc3ccccc3nc2Cl)cc1 (stereo not drawn) | i | i | i | i
CCS(=O)(=O)N1CCN(S(=O)(=O)c2ccc3c(c2)OCCO3)CC1 | 3.5µM | i | nt | nt
CCOc1cc(C2C(C(=O)OC)=C(C)NC3=C2C(=O)c2ccccc23)cc(Cl)c1O (stereo not drawn) | nt | nt | nt | i
CCCCn1cc2c(c1-c1ccc(Br)cc1)c(=O)n(C)c(=O)n2C | nt | nt | nt | i
Cc1occc1-c1nnc(SCC(=O)c2ccc(Cl)cc2)n1C | i | i | i | i
O=C(CSc1nnc(-c2ccccc2)n1Cc1ccccc1)NNC(=O)c1ccccc1O | i | i | i | ?
COc1ccccc1C(=O)NC(CCSC)C(=O)NNC(=O)c1ccc(F)cc1 (stereo not drawn) | i | i | nt | 28.2µM
Cc1ccc2nc(SCC(=O)Nc3ccc(F)cc3)nc(=O)n2c1 | nt | i | nt | i
CC(=O)Nc1ncc2c(n1)CC(c1ccco1)CC2=O (stereo not drawn) | i | i | i | i
O=C(Cn1ccc2ccccc2c1=O)NCCC(=O)Nc1cccc(Cl)c1 | i | i | nt | 18µM
COc1ccc(-c2nnc(SCC(=O)NCCC(C)C)nc2-c2ccc(OC)c(OC)c2)cc1OC | nt | i | nt | i
O=C(c1ccc(F)cc1)N1CCN(S(=O)(=O)c2ccc3c(c2)OCCO3)CC1 | nt | i | nt | i
Cc1cc(NS(=O)(=O)c2ccc(NC(=O)C(C)Oc3ccc(C(C)C)cc3)cc2)no1 (stereo not drawn) | i | i | nt | nt
COc1cccc(/C=C/C(=O)OCC(=O)c2c(N)n(C)c(=O)n(C)c2=O)c1 | nt | i | nt | 25µM
Cc1nc2ccc(NC(=O)N3CCCCC3)cc2nc1C | i | i | i | 14µM
Cc1cc(NC(=O)c2ccccc2Cl)n(C(C)(C)C)n1 | i | i | i | 15.8µM
CCN(CC(=O)NCc1cccs1)C(=O)c1ccc(S(=O)(=O)N(C)c2ccccc2)cc1 | nt | i | nt | 22µM
SMILES | PKM2 activator | IL-2 act | NPSR antag | ClpP mod
CC(C)N(C(=O)COC(=O)c1cc(Cl)cc(Cl)c1N)C(C)C | i | i | ? | 16µM
O=C(COc1cccc2ccccc12)NNC(=O)c1cccs1 | i | i | i | 18µM
CCN(CC(=O)NCc1cccs1)C(=O)/C=C/c1cc(OC)c(OC)c(OC)c1 | nt | i | nt | 16µM
CSc1nc2ccc(NS(=O)(=O)c3c(Cl)cccc3Cl)cc2s1 | ? | i | i | i
CN(C)CCNC(=O)c1cc2ccccc2oc1=O | i | i | i | 28.2µM
COc1ccc(N2CCN(C(=O)Cn3nnc(-c4cccs4)n3)CC2)cc1 | ? | i | i | i
COc1ccccc1-c1c(C)nn2c(N3CCCCCC3)cc(C)nc12 | i | i | 10µM | i
Cc1cccc(OC(C)C(=O)NCc2ccc(S(N)(=O)=O)cc2)c1 (stereo not drawn) | i | i | i | 3.2µM
CCOC(=O)C1CCN(C(=O)c2cnn3c(C)cc(C)nc23)CC1 | i | i | i | 32µM
COc1ccccc1C(=O)NC(CCSC)C(=O)NNC(=O)c1ccccc1O (stereo not drawn) | nt | i | nt | ?
O=C(CSc1ccc(-c2nc3ccccc3[nH]2)cn1)Nc1ccc2c(c1)OCCO2 | i | i | i | 25µM
CCC(=O)OC1(C(=O)CCl)[C@@H](C)C[C@H]2[C@@H]3CCC4=CC(=O)C=C[C@]4(C)[C@@]3(F)[C@@H](O)C[C@@]21C (stereo partly drawn) | nt | i | nt | i
O=C(CCNC(=O)C1CCN(S(=O)(=O)c2ccccc2)CC1)NCc1cccc(Cl)c1 | nt | i | nt | i
CCn1cc(C(=O)NCc2ccc3c(c2)OCO3)c(=O)c2cc(F)c(N3CCN(C(=O)c4ccco4)CC3)cc21 | i | i | i | 25µM
Cc1cc(NCCO)c2cc(O)ccc2n1 | i | i | i | 16µM
O=C(O)c1ccc2nc(-c3ccccc3)c(-c3ccccc3)nc2c1 | i | i | i | 22.4µM
COC(=O)C(CCSC)NC(=O)C12CC3CC(CC(C3)C1)C2 (stereo not drawn) | i | i | i | i
Cc1sc(NC(=O)c2ccco2)c(C(c2ccccc2)N2CCC(C)CC2)c1C (stereo not drawn) | i | i | i | 28µM
CCOc1ccc(NC(=S)N2CCc3cc(OC)c(OC)cc3C2COc2ccc3c(C)cc(=O)oc3c2)cc1 (stereo not drawn) | i | i | i | 8.9µM
CC(C)Cc1nnc(NC(=O)CCC(=O)N2CCN(c3ccccn3)CC2)s1 | i | i | i | 25µM
CCOc1ccc2oc(C(=O)O)c(C)c2c1 | i | i | i | nt
CNc1sc(C(=O)c2ccccc2F)c(N)c1-c1nc2ccccc2s1 | i | i | 3.98µM | i
c1ccc(-c2csc3ncnc(-n4cnc5ccccc54)c23)cc1 | i | i | i | ?
CC1Cn2c(C(=O)NCc3cccc(Br)c3)cc3cccc(c32)S1 (stereo not drawn) | nt | nt | nt | 32µM
Cc1cc2nc(C)c(Cc3ccccc3)c(=O)n2[nH]1 | i | i | i | 14µM
SMILES | PKM2 activator | IL-2 act | NPSR antag | ClpP mod
CCOc1ccc(CCNC(=O)Cn2c(-c3cccs3)cc3ccccc32)cc1OCC | nt | nt | nt | 8.91µM
C/C=C(/C)C(=O)Nc1cccc(C2=NOC3(C2)C[C@@H](C(N)=O)N(C(=O)CCCCC)C3)c1 (stereo partly drawn) | i | i | i | i
O=C(CN1CCCCC1)Nc1ccc(NC(=O)c2ccc(Cl)cc2)cc1Cl | i | i | i | 14µM
Oc1ccccc1C1NN=C(c2ccccc2)S1 (stereo not drawn) | i | i | nt | 7.08µM
O=C(Nc1ccc2nc(-c3cccnc3)[nH]c2c1)c1ccccc1F | i | i | i | i
Nc1cc(-c2ccccc2)ccc1O | i | i | i | 31.6µM
O=C(NCCCN1CCOCC1)c1cc2ccccc2oc1=O | i | i | i | 28.2µM
Cc1ccc2cc(CN(Cc3ccc4c(c3)OCO4)Cc3nnnn3Cc3ccco3)c(=O)[nH]c2c1C | ? | i | ? | i
COc1cccc(CNC(=O)CCn2c(=O)c3cccn3c3cccnc32)c1OC | nt | nt | nt | i
COc1ccccc1CNC(=O)c1ccccc1N | i | i | i | 10µM
O=C(Cn1nc(Cc2ccncc2)c2ccccc2c1=O)N1CCN(C(=O)c2ccco2)CC1 | i | i | i | i
CCN(CC)CCn1c(N)nc2ccccc21 | i | i | i | nt

Source: PubChem (National Center for Advancing Translational Sciences (NCATS))
